PubChem BioAssay (NCI)
About 79,000 compounds went through this panel and 15% of them were active in at least one assay; those are over-represented in the sample as a whole. Unmarked numbers belong to inactive results. The source made the active and inactive calls. Cut-off read from the data, not from the text of the source: active = growth inhibition above about 70%; inactive = the rest.

Key:
[1] = NCI Yeast Anticancer Drug Screen. Data for the wt1 strain (AID 149);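 note: 0% = growth of vehicle-treated wt1 cultures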; conditions: S. cerevisiae wt1 strain (SPY 50644) growth inhibition, stronger effect = higher value
Method in brief: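 Measured: growth of wt1 yeast under compound versus vehicle treatment, reported as inhibition.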

[2] = NCI Yeast Anticancer Drug Screen. Data for the rad50EPP+ strain (AID 151);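 note: 0% = growth of vehicle-treated control cultures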; conditions: S. cerevisiae rad50 mutant strain, stronger effect = higher value
Method in brief: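 Vehicle-normalised growth inhibition; rad50EPP+ yeast strain, altered in DNA damage repair, compound-treated.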

[3] = NCI Yeast Anticancer Drug Screen. Data for the rad50 strain (AID 155);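 note: 0% = growth of vehicle-only cultures of the same strain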; conditions: S. cerevisiae rad50 strain growth inhibition, stronger effect = higher value
Method in brief: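 Growth of the mutant yeast was measured after compound exposure and referenced to vehicle-treated cultures.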

[4] = NCI Yeast Anticancer Drug Screen. Data for the mec2-1 strain (AID 157); conditions: S. cerevisiae mec2-1 strain, stronger effect = higher value
Method in brief: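 Mutant yeast (mec2-1) grown with compound; growth inhibition relative to vehicle control reported.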

[5] = NCI Yeast Anticancer Drug Screen. Data for the rad14 strain (AID 159);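 note: 0% = growth of vehicle-treated control cultures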; conditions: S. cerevisiae rad14 strain growth inhibition, stronger effect = higher value
Method in brief: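 Here, inhibition of yeast growth was measured after compound exposure, using a strain with a genetic defect in DNA damage repair and vehicle-treated cultures as the reference.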

[6] = NCI Yeast Anticancer Drug Screen. Data for the sgs1 mgt1 strain (AID 161);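 note: 0% = growth of cultures given vehicle only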; conditions: S. cerevisiae sgs1 mgt1 strain, stronger effect = higher value
Method in brief: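 Yeast cells carrying a defined DNA-repair defect were exposed to test compounds. Growth inhibition was measured relative to vehicle-treated controls.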

[7] = NCI Yeast Anticancer Drug Screen. Data for the CLN2oe strain (AID 163);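 note: 0% = growth of vehicle-only control cultures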; conditions: S. cerevisiae CLN2oe strain, stronger effect = higher value
Method in brief: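 Compounds are applied to yeast harbouring a defined cell-cycle control change; reduced growth compared with vehicle-treated controls gives the value.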

[8] = NCI Yeast Anticancer Drug Screen. Data for the cln2 rad14 strain (AID 165);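 note: 0% = growth equal to vehicle treated cultures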; conditions: S. cerevisiae cln2 rad14 strain, stronger effect = higher value
Method in brief: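 Readout is yeast growth inhibition versus vehicle-treated controls, using a strain with cln2 and rad14 alterations exposed to compound.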

[9] = NCI Yeast Anticancer Drug Screen. Data for the bub3 strain (AID 167); conditions: S. cerevisiae bub3 mutant strain, stronger effect = higher value
Method in brief: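 Whole-cell yeast assay. The mutant strain was incubated with compounds, and growth inhibition was determined by comparison with vehicle-treated cells.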

[10] = NCI Yeast Anticancer Drug Screen. Data for the wt2 strain (AID 169);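 note: 0% = growth of vehicle-treated yeast cultures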; conditions: S. cerevisiae wt2 strain growth inhibition, stronger effect = higher value
Method in brief: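 Against vehicle-treated controls, the growth of yeast exposed to each compound was compared, and the inhibition was recorded.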

[11] = NCI Yeast Anticancer Drug Screen. Data for the mlh1 strain (AID 171);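 note: 0% = growth of vehicle-treated control cultures of the same strain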; conditions: S. cerevisiae mlh1 strain growth inhibition, stronger effect = higher value
Method in brief: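 Measured: yeast growth. Reference: vehicle-treated controls. Organism: strain with a defined alteration affecting DNA damage repair or cell cycle control, treated with compound.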

[12] = NCI Yeast Anticancer Drug Screen. Data for the sgs1 strain (AID 173);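 note: 0% = growth of vehicle-only control cultures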; conditions: S. cerevisiae sgs1 mutant, stronger effect = higher value
Method in brief: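 Each compound was added to cultures of the altered yeast strain. Growth was recorded, and inhibition was derived by comparison with vehicle controls.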

[13] = NCI Yeast Anticancer Drug Screen. Data for the mlh1 rad18 strain (AID 175); conditions: S. cerevisiae mlh1 rad18 strain growth inhibition, stronger effect = higher value
Method in brief: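 Genetically defined yeast (DNA repair-deficient) exposed to compounds; growth inhibition determined relative to vehicle.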

[14] = NCI Yeast Anticancer Drug Screen. Data for the rad52 strain (AID 147);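 note: 0% = growth of vehicle-treated control cultures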; conditions: S. cerevisiae rad52 mutant growth inhibition, stronger effect = higher value
Method in brief: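 The repair-mutant yeast strain was incubated with compounds, then growth was read and inhibition derived relative to vehicle.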

[15] = NCI Yeast Anticancer Drug Screen. Data for the mgt1 strain (AID 153); conditions: S. cerevisiae mgt1 mutant growth inhibition, stronger effect = higher value
Method in brief: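 Vehicle-normalized growth inhibition is determined in mgt1 yeast, a strain selected for a defined alteration in DNA repair or cell cycle control.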

[16] = at 5.0 µM (retest, dose inferred, filed as 0.5)
[17] = at 50.0 µM (retest, dose inferred, filed as 5.0)

## O=C1C=CC(=O)N1c1ccc2c(c1)OCO2
[1]; at 1.2 µM
  growth inhibition: 9%
[1]; at 3.7 µM
  growth inhibition: 96% (active)
[1]; at 11.0 µM
  growth inhibition: 100% (active)
[1]; at 33.0 µM
  growth inhibition: 100% (active)
[1]; at 100.0 µM
  growth inhibition: 100% (active)
[2]; at 1.2 µM
  growth inhibition: 9%
[2]; at 3.7 µM
  growth inhibition: 80% (active)
[2]; at 11.0 µM
  growth inhibition: 99% (active)
[2]; at 33.0 µM
  growth inhibition: 99% (active)
[2]; at 100.0 µM
  growth inhibition: 99% (active)
[3]; at 1.2 µM
  growth inhibition: 12%
[3]; at 3.7 µM
  growth inhibition: 86% (active)
[3]; [16]
  growth inhibition: 84% (active)
[3]; at 11.0 µM
  growth inhibition: 99% (active)
[3]; at 33.0 µM
  growth inhibition: 99% (active)
[3]; [17]
  growth inhibition: 97% (active)
[3]; at 50.0 µM
  growth inhibition: 99% (active)
[3]; at 100.0 µM
  growth inhibition: 99% (active)
[4]; at 1.2 µM
  growth inhibition: -3%
[4]; at 3.7 µM
  growth inhibition: 76% (active)
[4]; [16]
  growth inhibition: 12%
[4]; at 11.0 µM
  growth inhibition: 100% (active)
[4]; at 33.0 µM
  growth inhibition: 100% (active)
[4]; [17]
  growth inhibition: 99% (active)
[4]; at 50.0 µM
  growth inhibition: 98.5% (active)
[4]; at 100.0 µM
  growth inhibition: 99% (active)
[5]; at 1.2 µM
  growth inhibition: 21%
[5]; at 3.7 µM
  growth inhibition: 99% (active)
[5]; at 11.0 µM
  growth inhibition: 100% (active)
[5]; at 33.0 µM
  growth inhibition: 100% (active)
[5]; at 100.0 µM
  growth inhibition: 100% (active)
[6]; [16]
  growth inhibition: 8%
[6]; [17]
  growth inhibition: 98% (active)
[6]; at 50.0 µM
  growth inhibition: 99.2% (active)
[7]; at 1.2 µM
  growth inhibition: -9%
[7]; at 3.7 µM
  growth inhibition: 40%
[7]; at 11.0 µM
  growth inhibition: 100% (active)
[7]; at 33.0 µM
  growth inhibition: 100% (active)
[7]; at 100.0 µM
  growth inhibition: 99% (active)
[8]; [16]
  growth inhibition: -4%
[8]; [17]
  growth inhibition: 98% (active)
[8]; at 50.0 µM
  growth inhibition: 99% (active)
[9]; at 1.2 µM
  growth inhibition: 2%
[9]; at 3.7 µM
  growth inhibition: 90% (active)
[9]; [16]
  growth inhibition: 25%
[9]; at 11.0 µM
  growth inhibition: 100% (active)
[9]; at 33.0 µM
  growth inhibition: 99% (active)
[9]; [17]
  growth inhibition: 98% (active)
[9]; at 50.0 µM
  growth inhibition: 99.2% (active)
[9]; at 100.0 µM
  growth inhibition: 99% (active)
[10]; at 1.2 µM
  growth inhibition: 17%
[10]; at 3.7 µM
  growth inhibition: 99% (active)
[10]; at 11.0 µM
  growth inhibition: 100% (active)
[10]; at 33.0 µM
  growth inhibition: 100% (active)
[10]; at 100.0 µM
  growth inhibition: 100% (active)
[11]; at 1.2 µM
  growth inhibition: -11%
[11]; at 3.7 µM
  growth inhibition: 58%
[11]; at 11.0 µM
  growth inhibition: 100% (active)
[11]; at 33.0 µM
  growth inhibition: 100% (active)
[11]; at 100.0 µM
  growth inhibition: 99% (active)
[12]; at 1.2 µM
  growth inhibition: 15%
[12]; at 3.7 µM
  growth inhibition: 85% (active)
[12]; at 11.0 µM
  growth inhibition: 100% (active)
[12]; at 33.0 µM
  growth inhibition: 100% (active)
[12]; at 100.0 µM
  growth inhibition: 100% (active)
[13]; [16]
  growth inhibition: -39%
[13]; [17]
  growth inhibition: 97% (active)
[13]; at 50.0 µM
  growth inhibition: 99.2% (active)

## N#C/C(=C/c1c(Cl)cccc1Cl)C(N)=O
[14]; at 1.2 µM
  growth inhibition: 0%
[14]; at 3.7 µM
  growth inhibition: 5%
[14]; at 11.0 µM
  growth inhibition: 13%
[14]; at 33.0 µM
  growth inhibition: 63%
[14]; at 100.0 µM
  growth inhibition: 96% (active)
[2]; at 1.2 µM
  growth inhibition: -24%
[2]; at 3.7 µM
  growth inhibition: -29%
[2]; at 11.0 µM
  growth inhibition: -30%
[2]; at 33.0 µM
  growth inhibition: -24%
[2]; at 100.0 µM
  growth inhibition: 57%
[15]; at 1.2 µM
  growth inhibition: -4%
[15]; at 3.7 µM
  growth inhibition: -15%
[15]; at 11.0 µM
  growth inhibition: 1%
[15]; at 33.0 µM
  growth inhibition: 63%
[15]; at 100.0 µM
  growth inhibition: 98% (active)
[3]; at 1.2 µM
  growth inhibition: -10%
[3]; at 3.7 µM
  growth inhibition: 3%
[3]; [16]
  growth inhibition: 47%
[3]; at 11.0 µM
  growth inhibition: 3%
[3]; at 33.0 µM
  growth inhibition: 69%
[3]; at 50.0 µM
  growth inhibition: 77.2% (active)
[3]; at 100.0 µM
  growth inhibition: 97% (active)
[4]; at 1.2 µM
  growth inhibition: -26%
[4]; at 3.7 µM
  growth inhibition: -8%
[4]; [16]
  growth inhibition: 46%
[4]; at 11.0 µM
  growth inhibition: -7%
[4]; at 33.0 µM
  growth inhibition: 58%
[4]; at 50.0 µM
  growth inhibition: 74.8% (active)
[4]; at 100.0 µM
  growth inhibition: 97% (active)
[5]; at 1.2 µM
  growth inhibition: -3%
[5]; at 3.7 µM
  growth inhibition: -15%
[5]; at 11.0 µM
  growth inhibition: -1%
[5]; at 33.0 µM
  growth inhibition: 55%
[5]; at 100.0 µM
  growth inhibition: 97% (active)
[6]; [16]
  growth inhibition: -1%
[7]; at 1.2 µM
  growth inhibition: 9%
[7]; at 3.7 µM
  growth inhibition: -2%
[7]; at 11.0 µM
  growth inhibition: 3%
[7]; at 33.0 µM
  growth inhibition: 18%
[7]; at 100.0 µM
  growth inhibition: 81% (active)
[8]; [16]
  growth inhibition: 45%
[9]; at 1.2 µM
  growth inhibition: -5%
[9]; at 3.7 µM
  growth inhibition: 4%
[9]; [16]
  growth inhibition: 37%
[9]; at 11.0 µM
  growth inhibition: 14%
[9]; at 33.0 µM
  growth inhibition: 65%
[9]; [17]
  growth inhibition: 96% (active)
[9]; at 100.0 µM
  growth inhibition: 97% (active)
[10]; at 1.2 µM
  growth inhibition: -16%
[10]; at 3.7 µM
  growth inhibition: -2%
[10]; at 11.0 µM
  growth inhibition: -2%
[10]; at 33.0 µM
  growth inhibition: 58%
[10]; at 100.0 µM
  growth inhibition: 96% (active)
[11]; at 1.2 µM
  growth inhibition: -16%
[11]; at 3.7 µM
  growth inhibition: -15%
[11]; at 11.0 µM
  growth inhibition: 0%
[11]; at 33.0 µM
  growth inhibition: 71% (active)
[11]; at 100.0 µM
  growth inhibition: 97% (active)
[12]; at 1.2 µM
  growth inhibition: 15%
[12]; at 3.7 µM
  growth inhibition: 9%
